PubChem BioAssay AID1159580 (chemical genetic matrix, 2015)
About 2,000 (36%) of roughly 5,500 compounds were called active. Roughly 18% stayed inconclusive and do not appear here. Rule as the data show it: active = normalized growth mostly below about 0.91 (no sharp cut-off); inconclusive = no clear call, values can overlap the other calls; inactive = mostly above about 0.92. The list shows a part of the results.

Test: chemical genetic growth profiling, strain panel (AID 1159580);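 also: tested at 20 µM; growth read once vehicle control cultures reached saturation at 30 °C; 1 = growth at the plate median or of vehicle wells; lower values mean less growth of the strain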
Details: growth OD

Measured: normalized growth

CC(Oc1ccccc1)C(=O)N[C@@H]1C(=O)N2[C@@H]1SC(C)(C)[C@@H]2C(=O)O (some centres not stated)
inactive: S. cerevisiae deletion strains, locus YJR075W, strain HOC1, active compounds read low 1.01 | S. cerevisiae deletion strains, locus YKL009W, strain mrt4, active compounds read low 0.995 | S. cerevisiae deletion strains, locus YKL068W, active compounds read low 1.01 | S. cerevisiae deletion strains, locus YKL085W, strain MDH1 (second series), active compounds read low 1 | S. cerevisiae deletion strains, locus YKL085W, strain MDH1, active compounds read low 1 | S. cerevisiae deletion strains, locus YKL160W, strain elf1, active compounds read low 0.985 | S. cerevisiae deletion strains, locus YKL190W, strain CNB1, active compounds read low 1.01 | S. cerevisiae deletion strains, locus YKR001C, strain vps1, active compounds read low 1.02 | S. cerevisiae deletion strains, locus YKR026C, strain gcn3, active compounds read low 0.993 | S. cerevisiae deletion strains, locus YKR091W, strain srl3, active compounds read low 0.993 | S. cerevisiae deletion strains, locus YLL001W, strain dnm1, active compounds read low 0.983 | S. cerevisiae deletion strains, locus YLL026W, active compounds read low 0.998 | S. cerevisiae deletion strains, locus YLL041C, strain sdh2, active compounds read low 0.992 | S. cerevisiae deletion strains, locus YLR027C, strain aat2, active compounds read low 1 | S. cerevisiae deletion strains, locus YLR039C, strain RIC1, active compounds read low 1.02 | S. cerevisiae deletion strains, locus YLR058C, strain SHM2, active compounds read low 1.01 | S. cerevisiae deletion strains, locus YLR102C, strain apc9, active compounds read low 1.02 | S. cerevisiae deletion strains, locus YLR113W, strain HOG1, active compounds read low 1.01 | S. cerevisiae deletion strains, locus YLR221C, strain rsa3, active compounds read low 0.981 | S. cerevisiae deletion strains, locus YLR258W, strain gsy2, active compounds read low 0.986 | S. cerevisiae deletion strains, locus YLR262C, strain YPT6 (second series), active compounds read low 1.01 | S. cerevisiae deletion strains, locus YLR262C, strain YPT6, active compounds read low 1.04 | S. cerevisiae deletion strains, locus YLR268W, strain sec22, active compounds read low 1.03 | S. cerevisiae deletion strains, locus YLR320W, strain mms22, active compounds read low 0.984 | S. cerevisiae deletion strains, locus YLR330W, strain CHS5, active compounds read low 1.01 | S. cerevisiae deletion strains, locus YLR342W, strain FKS1 (second series), active compounds read low 1 | S. cerevisiae deletion strains, locus YLR342W, strain FKS1, active compounds read low 1 | S. cerevisiae deletion strains, locus YLR357W, strain rsc2, active compounds read low 0.978 | S. cerevisiae deletion strains, locus YLR370C, strain arc18, active compounds read low 0.992 | S. cerevisiae deletion strains, locus YLR371W, strain rom2, active compounds read low 1.02 | S. cerevisiae deletion strains, locus YLR384C, strain iki3, active compounds read low 0.992 | S. cerevisiae deletion strains, locus YLR418C, strain cdc73, active compounds read low 1.04 | S. cerevisiae deletion strains, locus YML016C, strain PPZ1, active compounds read low 1.02 | S. cerevisiae deletion strains, locus YML032C, strain rad52, active compounds read low 1.02 | S. cerevisiae deletion strains, locus YML120C, strain ndi1, active compounds read low 0.985 | S. cerevisiae deletion strains, locus YML124C, strain tub3, active compounds read low 1.02 | S. cerevisiae deletion strains, locus YMR058W, strain fet3, active compounds read low 1 | S. cerevisiae deletion strains, locus YMR078C, strain ctf18, active compounds read low 1.03 | S. cerevisiae deletion strains, locus YMR125W, strain sto1, active compounds read low 0.992 | S. cerevisiae deletion strains, locus YMR129W, active compounds read low 0.99 | S. cerevisiae deletion strains, locus YMR205C, strain PFK2, active compounds read low 0.995 | S. cerevisiae deletion strains, locus YMR223W, strain ubp8, active compounds read low 1.01 | S. cerevisiae deletion strains, locus YMR231W, strain pep5, active compounds read low 1 | S. cerevisiae deletion strains, locus YMR263W, strain SAP30, active compounds read low 1.01 | S. cerevisiae deletion strains, locus YMR307W, strain GAS1, active compounds read low 1.02 | S. cerevisiae deletion strains, locus YNL067W, strain RPL9B, active compounds read low 1.01 | S. cerevisiae deletion strains, locus YNL071W, strain lat1, active compounds read low 0.996 | S. cerevisiae deletion strains, locus YNL128W, strain TEP1, active compounds read low 1.02 | S. cerevisiae deletion strains, locus YNL153C, strain GIM3, active compounds read low 1.01 | S. cerevisiae deletion strains, locus YNL183C, strain NPR1, active compounds read low 0.972 | S. cerevisiae deletion strains, locus YNL209W, strain ssb2, active compounds read low 0.996 | S. cerevisiae deletion strains, locus YNL233W, strain BNI4, active compounds read low 1.02 | S. cerevisiae deletion strains, locus YNL248C, strain rpa49, active compounds read low 0.991 | S. cerevisiae deletion strains, locus YNL250W, strain rad50, active compounds read low 1.03 | S. cerevisiae deletion strains, locus YNL271C, strain bni1, active compounds read low 1.02 | S. cerevisiae deletion strains, locus YNL298W, strain CLA4, active compounds read low 1.03 | S. cerevisiae deletion strains, locus YNL307C, strain MCK1, active compounds read low 1.03 | S. cerevisiae deletion strains, locus YNL322C, strain KRE1 (second series), active compounds read low 1.01 | S. cerevisiae deletion strains, locus YNL322C, strain KRE1, active compounds read low 1.01 | S. cerevisiae deletion strains, locus YNR049C, strain mso1, active compounds read low 0.992 | S. cerevisiae deletion strains, locus YNR052C, strain pop2, active compounds read low 1.02 | S. cerevisiae deletion strains, locus YOL006C, strain TOP1, active compounds read low 1.05 | S. cerevisiae deletion strains, locus YOL012C, strain htz1 1.34 | S. cerevisiae deletion strains, locus YOL147C, strain pex11, active compounds read low 1.02 | S. cerevisiae deletion strains, locus YOR001W, strain rrp6, active compounds read low 1 | S. cerevisiae deletion strains, locus YOR061W, strain CKA2, active compounds read low 1.02 | S. cerevisiae deletion strains, locus YOR069W, strain VPS5, active compounds read low 1.01 | S. cerevisiae deletion strains, locus YOR070C, strain gyp1, active compounds read low 0.992 | S. cerevisiae deletion strains, locus YOR080W, strain dia2, active compounds read low 0.988 | S. cerevisiae deletion strains, locus YOR083W, strain WHI5, active compounds read low 0.984 | S. cerevisiae deletion strains, locus YOR106W, strain vam3, active compounds read low 0.979 | S. cerevisiae deletion strains, locus YOR136W, strain idh2, active compounds read low 1.02 | S. cerevisiae deletion strains, locus YOR144C, strain elg1, active compounds read low 1.03 | S. cerevisiae deletion strains, locus YOR184W, strain ser1, active compounds read low 1.02 | S. cerevisiae deletion strains, locus YOR231W, strain MKK1, active compounds read low 1.02 | S. cerevisiae deletion strains, locus YOR265W, strain rbl2, active compounds read low 0.991 | S. cerevisiae deletion strains, locus YOR270C, strain vph1, active compounds read low 1.04 | S. cerevisiae deletion strains, locus YOR290C, strain snf2, active compounds read low 1.03 | S. cerevisiae deletion strains, locus YOR316C, strain cot1, active compounds read low 1.02 | S. cerevisiae deletion strains, locus YPL051W, strain arl3, active compounds read low 1.01 | S. cerevisiae deletion strains, locus YPL055C, strain LGE1, active compounds read low 1.02 | S. cerevisiae deletion strains, locus YPL078C, strain atp4, active compounds read low 0.994 | S. cerevisiae deletion strains, locus YPL106C, strain sse1, active compounds read low 0.968 | S. cerevisiae deletion strains, locus YPL240C, strain hsp82, active compounds read low 0.994 | S. cerevisiae deletion strains, locus YPL241C, strain CIN2, active compounds read low 1.01 | S. cerevisiae deletion strains, locus YPL256C, strain CLN2, active compounds read low 1.03 | S. cerevisiae deletion strains, locus YPR119W, strain clb2, active compounds read low 1.02 | S. cerevisiae deletion strains, locus YPR141C, strain kar3, active compounds read low 1.02 | S. cerevisiae deletion strains, locus YPR163C, strain tif3, active compounds read low 1.04 | S. cerevisiae deletion strains, locus YPR167C, strain met16, active compounds read low 1.02 | S. cerevisiae deletion strains, strain wtn01, active compounds read low 1.02 | S. cerevisiae strains, strain wild type, active compounds read low 1.02
